Source: PubChem BioAssay (NCI)
This is part of a sample that, as a whole, favours compounds with a hit. Of some 83,000 tested, about 20% had one in any assay.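 Treatment: one concentration, 48 hours, 96-well format. Scoring: percent growth, with anything below 10 considered active.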 Calls of active or inactive are those of the source.

Experiments:
Assay in all cases: NCI-60 one-dose screen, 48 h (100 = growth as untreated, 0 = no growth, -100 = all killed)
Conditions in all cases: 10 µM unless noted
DU-145 prostate = tested on: DU-145 prostate
MALME-3M melanoma = tested on: MALME-3M melanoma
MDA-MB-231 breast = tested on: MDA-MB-231 breast
RXF 393 renal = tested on: RXF 393 renal
SF-268 CNS = tested on: SF-268 CNS
SF-295 CNS = tested on: SF-295 CNS
SF-539 CNS = tested on: SF-539 CNS
UACC-257 melanoma = tested on: UACC-257 melanoma
M14 melanoma = tested on: M14 melanoma
K-562 leukemia = tested on: K-562 leukemia

Measured: growth

COc1cc([N+](=O)[O-])c2nc(C)ccc2c1[N+](=O)[O-]
inactive: DU-145 prostate 84.9% | MALME-3M melanoma 88% | MDA-MB-231 breast 94.4% | RXF 393 renal 88.2% | SF-268 CNS 98% | SF-295 CNS 132% | SF-539 CNS 118% | UACC-257 melanoma 101% | M14 melanoma 92.5%

N#CC1(C#N)C(c2ccc(N(CCCl)CCCl)cc2)OC23CCCCC2C1(C#N)C(=N)O3 (centres undefined)
inactive: DU-145 prostate 56.4% | MALME-3M melanoma 96.9% | MDA-MB-231 breast 95.3% | RXF 393 renal 73.9% | SF-268 CNS 69.6% | SF-295 CNS 108% | SF-539 CNS 85% | UACC-257 melanoma 87.9% | M14 melanoma 93.9%

NC(=Nc1ccccc1)N[N+](=O)[O-]
inactive: DU-145 prostate 111% | MALME-3M melanoma 103% | MDA-MB-231 breast 115% | RXF 393 renal 95.2% | SF-268 CNS 102% | SF-295 CNS 113% | UACC-257 melanoma 112% | M14 melanoma 99.9%

CCc1ccccc1[C@@H]1C[C@]2(C)CCO[C@@H]2OO1
inactive: DU-145 prostate 105% | MALME-3M melanoma 110% | MDA-MB-231 breast 103% | RXF 393 renal 112% | SF-268 CNS 98.3% | SF-295 CNS 101% | SF-539 CNS 111% | UACC-257 melanoma 96.7% | M14 melanoma 104%

Nc1ccc2c(c1)oc1ccccc12
inactive: DU-145 prostate 103% | K-562 leukemia 89.5% | MDA-MB-231 breast 80.2% | RXF 393 renal 92.4% | SF-268 CNS 83.3% | SF-295 CNS 102% | SF-539 CNS 104% | UACC-257 melanoma 92.6% | M14 melanoma 101%
